{"source": "ChEMBL document CHEMBL3988442", "about": "“University of Dundee, Small-Polar-MMV Screening Library” (2021)", "note": "About 950 (1.4%) of roughly 69,000 compounds showed an effect of 50% or more. Shown is part of a subset that was picked to be rich in strong results."}
{"system": "Mycobacterium tuberculosis", "assay": "Cornell M. t heat shock assay; further: in the data most compounds retested in dose-response had high values", "format": "functional, organism-based", "set-up": "dose or concentration left out as unconfirmed", "units": {"Percent Effect": "%"}}
{"molecule": "Cc1nc(-c2ccnc(N3CCNCC3)n2)no1.Cl.Cl", "Percent Effect": 10.1}
{"molecule": "CCOCC1CN(Cc2ccccn2)Cc2nn(CC3CC3)cc21.O=C(O)C(F)(F)F.O=C(O)C(F)(F)F", "note": "(configuration not stated)", "Percent Effect": -24.37}
{"molecule": "O=C(c1c[nH]c(=O)c(Cl)c1)N1C[C@@H]2CC[C@H](C1)N(CC1CCC1)C2", "Percent Effect": -23.49}
{"molecule": "Cl.NC(CC1CCCC1)c1ccccc1", "note": "(configuration not stated)", "Percent Effect": -17.85}
{"molecule": "Cc1ccc(C(C)N(C)Cc2nc3c(cnn3C)c(=O)[nH]2)cc1", "note": "(configuration not stated)", "Percent Effect": 36.86}
{"molecule": "CN(CCc1ccccn1)Cc1nccn1Cc1ccccc1", "Percent Effect": 101.1}
{"molecule": "CCN1C[C@@H]2[C@@H](OC)CCN(S(=O)(=O)c3ccccc3)[C@@H]2C1.O=C(O)C(F)(F)F", "Percent Effect": -5.885}
{"molecule": "CC(C(N)=O)n1nc(-c2cccs2)cc(N)c1=O", "note": "(configuration not stated)", "Percent Effect": 10.66}
{"molecule": "CC1c2ncc(Cn3cccn3)n2CCN1Cc1cccnc1.O=C(O)C(F)(F)F.O=C(O)C(F)(F)F", "note": "(configuration not stated)", "Percent Effect": -18.15}
{"molecule": "CC(C)(C)n1nc(C(=O)NC2CCN(CC(N)=O)CC2)cc1C1CC1", "Percent Effect": 19.52}
{"molecule": "O=C(c1cocn1)N1C[C@@H]2COC[C@]2(COc2cccnc2)C1", "Percent Effect": 75.2}
{"molecule": "O=C(O)C(F)(F)F.O=S1(=O)c2ccccc2C2(CCN(Cc3ccccc3)C2)N1CC1CC1", "note": "(configuration not stated)", "Percent Effect": 20.71}
{"molecule": "Cl.O=C1N(Cc2cccc(Cl)c2)CCC12CCCNC2", "note": "(configuration not stated)", "Percent Effect": -6.247}
{"molecule": "O=C(C1CCC1)N1C[C@@H]2CCN(c3cccnc3)C[C@@H]2C1.O=C(O)C(F)(F)F", "Percent Effect": -23.64}
{"molecule": "Cl.Cn1nc(C2CCCN(Cc3ccc(F)c(F)c3)C2)c2nccnc21", "note": "(configuration not stated)", "Percent Effect": -15.39}
{"molecule": "O=C(O)C(F)(F)F.O=C(c1ccco1)N1C[C@@H]2OCCN(c3ncccn3)[C@@H]2C1", "Percent Effect": -4.269}
{"molecule": "Cc1nc(Nc2nnc(C)s2)cc(C2CCCN2C2CCCC2)n1", "note": "(configuration not stated)", "Percent Effect": -11.05}
{"molecule": "Cc1nc(C)n(CC2CCCN2Cc2cn3c(C)cccc3n2)n1", "note": "(configuration not stated)", "Percent Effect": -6.121}
{"molecule": "CC(NC(=O)OC(C)(C)C)c1nnc(S(=O)(=O)Cc2ccccc2Cl)o1", "note": "(configuration not stated)", "Percent Effect": 10.13}
{"molecule": "Cc1ccc(CN2Cc3ccccc3O[C@]3(CC[C@H](CO)CC3)C2)o1.Cl", "Percent Effect": -44.64}
{"molecule": "Cc1cc(=O)[nH]c(-n2nc(C)c(CCC(=O)NCc3cccs3)c2C)n1", "Percent Effect": 102.2}
{"molecule": "CN1CCCN(C(=O)c2cnsn2)c2cc(Cl)ccc21", "Percent Effect": -8.8}
{"molecule": "CCCn1cc(-c2cc(-c3cnc(OC)nc3)c(C#N)c(N)n2)c(C)n1", "Percent Effect": 100.5}
{"molecule": "CS(=O)(=O)N1CCC2(CC1)COC(COc1ccccn1)C2.O=C(O)C(F)(F)F", "note": "(configuration not stated)", "Percent Effect": -12.81}
{"molecule": "CS(=O)(=O)N1CCC2(CC1)CC(NCc1ccco1)c1ccccc12.O=C(O)C(F)(F)F", "note": "(configuration not stated)", "Percent Effect": 55}
{"molecule": "COc1cc(N2C[C@H]3CCC[C@@H](CN(C)C)[C@H]3C2)ncn1.O=C(O)C(F)(F)F", "Percent Effect": -30.27}
{"molecule": "O=C(O)C(F)(F)F.O=C(c1ccc2ccccc2n1)N1CCC2(CCN2c2ncccn2)C1", "note": "(configuration not stated)", "Percent Effect": -9.605}
{"molecule": "CCn1ccnc1CN1CCN(CCC(=O)NC2CCCCC2)CC1", "Percent Effect": 24.85}
{"molecule": "CCC(CNC(=O)c1ccccn1)N1CCc2ccccc2C1", "note": "(configuration not stated)", "Percent Effect": 64.91}
{"molecule": "O=C(COc1ccccc1)N1C[C@@H]2COC[C@]2(COc2cccnc2)C1.O=C(O)C(F)(F)F", "Percent Effect": 12.4}
{"molecule": "CCc1ccc(CN2CCC3(CC2)CC(N2CCN(C)CC2)CO3)cc1.O=C(O)C(F)(F)F", "note": "(configuration not stated)", "Percent Effect": 2.884}
{"molecule": "Cc1c[nH]c(C(=O)N2C[C@H]3CC[C@@H]2CN(Cc2cscn2)C3)n1", "Percent Effect": 2.551}
{"molecule": "CS(=O)(=O)N1CCOCC2(CCN(c3ccccn3)C2)C1.O=C(O)C(F)(F)F", "note": "(configuration not stated)", "Percent Effect": -2.08}
{"molecule": "CC(C)c1nc2c(n1C)CCN(Cc1nc(-c3ccoc3)no1)C2", "Percent Effect": -1.716}
{"molecule": "Fc1cnc(N2CCCC3(CCN(Cc4ccco4)C3)C2)nc1.O=C(O)C(F)(F)F.O=C(O)C(F)(F)F", "note": "(configuration not stated)", "Percent Effect": -39.88}
{"molecule": "CCCc1nc(N(C)CCc2noc(C(C)C)n2)c2cnn(C)c2n1", "Percent Effect": -6.302}
{"molecule": "O=C(CCN1CCCN(c2nccs2)CC1)NCC1CCCCC1", "Percent Effect": 0.6887}
{"molecule": "O=C(O)C(F)(F)F.O=C(O)C(F)(F)F.c1cncc(CN2CC[C@H]3O[C@@H](COCC4CCOCC4)CC[C@H]32)c1", "Percent Effect": -5.632}
{"molecule": "O=C(c1ccccn1)N1CCc2c(nc(-c3ccncc3)[nH]c2=O)C1", "Percent Effect": -10.2}
{"molecule": "CCc1cc(C(F)(F)F)n2nc(C3CCCN3C3CCSCC3)cc2n1.O=C(O)CC(O)(CC(=O)O)C(=O)O", "note": "(configuration not stated)", "Percent Effect": 5.555}
{"molecule": "Cl.NC1CCc2nc(-c3cccnc3)nc(Nc3ccc(F)cc3)c2C1", "note": "(configuration not stated)", "Percent Effect": 99.91}
{"molecule": "Cc1cc(CN(C)CCC(O)c2ccccc2)no1", "note": "(configuration not stated)", "Percent Effect": 50.59}
{"molecule": "Cc1noc(C)c1CN(C)Cn1c(=O)oc2ccccc21", "Percent Effect": -12.14}
{"molecule": "O=C(COCCc1ccccc1)N1CCCC(n2cccn2)C1", "note": "(configuration not stated)", "Percent Effect": 11.3}
{"molecule": "Cc1nc(-c2ccc(F)cc2)cc(C2CCNCC2)n1", "Percent Effect": -9.323}
{"molecule": "Cc1cc(NCc2ccc(C#N)cc2)n2nc(C)cc2n1", "Percent Effect": -9.847}
{"molecule": "CNc1cc(C2CN(Cc3csc(C)n3)CCO2)nc(C)n1", "note": "(configuration not stated)", "Percent Effect": -32.62}
{"molecule": "COc1cc(-c2cc(NC3CCCC3)nc3[nH]ccc23)nc(N)n1", "Percent Effect": 101.075}
{"molecule": "O=C(O)C(F)(F)F.O=C(c1cscn1)N1CCC2(CN(Cc3ccoc3)C2)C1", "Percent Effect": -1.882}
{"molecule": "O=C([C@H]1CCCO1)N1CCc2ncnc(NC3CC3)c2CC1", "Percent Effect": 65.17}
{"molecule": "Fc1cccc(CN2CCC(c3noc(-c4ccccn4)n3)CC2)c1F", "Percent Effect": 12.47}
{"molecule": "CCOCc1cnc2n1CCN(C(=O)c1ccccc1)C2C", "note": "(configuration not stated)", "Percent Effect": 53.26}
{"molecule": "Cc1c(NCc2ccccc2C#N)cccc1S(=O)(=O)NC1CC1", "Percent Effect": 92.24}
{"molecule": "NC(=O)CN1CCCC1c1csc(Nc2cnccn2)n1", "note": "(configuration not stated)", "Percent Effect": 58.45}
{"molecule": "CN(C)Cc1nc(C(=O)N2CCCC(COc3ccc(F)cc3)C2)cs1", "note": "(configuration not stated)", "Percent Effect": -4.47}
{"molecule": "CN(C)CCN1CCO[C@@H]2CN(C(=O)Cc3ccsc3)CC[C@@H]2C1", "Percent Effect": 50.48}
{"molecule": "O=C(O)c1cc(-c2ccn(CC3CC3)n2)n2ccccc12", "Percent Effect": -0.3144}
{"molecule": "Cc1cc(C)n(CC2CCCCN2CC(=O)Nc2nnc(C)s2)n1", "note": "(configuration not stated)", "Percent Effect": 10.12}
{"molecule": "CCOC(=O)NCc1nn(CCN2CCCC2)c(=O)c2ccccc12", "Percent Effect": 74.86}
{"molecule": "CN1C(=O)C(c2ccccc2)CC12CCN(CCO)CC2.O=C(O)C(F)(F)F", "note": "(configuration not stated)", "Percent Effect": -21.97}
{"molecule": "CC1CCN(CCCNC(=O)NC(C)c2nncn2C)CC1", "note": "(configuration not stated)", "Percent Effect": 68.75}
{"molecule": "O=C(NC[C@H]1OC[C@@H]2CN(Cc3ccco3)CC[C@@H]21)c1cccnc1.O=C(O)C(F)(F)F.O=C(O)C(F)(F)F", "Percent Effect": -10.25}
{"molecule": "CC(c1cccc(-c2ncc(C#N)c(N)n2)c1)N(C)C", "note": "(configuration not stated)", "Percent Effect": -10.92}
{"molecule": "CN(CCc1ccccn1)S(=O)(=O)N1CCCC1c1ccco1", "note": "(configuration not stated)", "Percent Effect": 16.77}
{"molecule": "CNC(=O)CN1CCOCC2(CCCN(CCc3ccccc3)C2)C1.O=C(O)C(F)(F)F.O=C(O)C(F)(F)F", "note": "(configuration not stated)", "Percent Effect": -11.41}
{"molecule": "COCC(O)CN1CC(C)(C)CN(C(=O)CCc2ccccc2)CC1=O", "note": "(configuration not stated)", "Percent Effect": 27.88}
{"molecule": "CC(=O)Nc1ccc(CN2C[C@H]3CC[C@@H]2CN(c2ncccn2)C3)cc1", "Percent Effect": 8.779}
{"molecule": "CN(C)C(=O)C1CCN(C2CCN(CC3CCC3)CC2)CC1.O=C(O)C(F)(F)F.O=C(O)C(F)(F)F", "Percent Effect": 5.992}
{"molecule": "Cn1cc(C[C@H]2[C@H](O)CCN2CC2CCOCC2)cn1.O=C(O)C(F)(F)F", "Percent Effect": 6.354}
{"molecule": "Cc1cc(Nc2cnccn2)nc(C2CCCN(CCO)C2)n1", "note": "(configuration not stated)", "Percent Effect": 103.5}
{"molecule": "O=C1CCCC2=C1C(c1ccc(Cl)cc1Cl)Nc1nonc1N2", "note": "(configuration not stated)", "Percent Effect": 15.96}
{"molecule": "Cc1cnc(NC(=O)c2csc(NC3CCCC3)n2)s1", "Percent Effect": 106.1}
{"molecule": "COCCC(=O)N1CCCC2(CCCN2Cc2ccccc2F)C1.O=C(O)C(F)(F)F", "note": "(configuration not stated)", "Percent Effect": -33.92}
{"molecule": "COc1cc(C(=O)NS(=O)(=O)c2cccc(C#N)c2)cc(OC)c1Br", "Percent Effect": -8.929}
{"molecule": "CC(C)Nc1ncnc2c1CCN(C(=O)[C@H]1CCCO1)CC2", "Percent Effect": -13.05}
{"molecule": "CN(CCCc1cc(-c2ccc(F)cc2)n(C)n1)CC(=O)NC(N)=O", "Percent Effect": 24.77}
{"molecule": "Cc1nocc1C(=O)N1CCOC2(COCCN(C(C)C)C2)C1.O=C(O)C(F)(F)F", "note": "(configuration not stated)", "Percent Effect": 1.76}
{"molecule": "Cc1ccccc1CNC(=O)Cc1c(C)nc2cc(=O)[nH]n2c1C", "Percent Effect": 17.46}
{"molecule": "N#Cc1cc(NC(=O)c2ccsc2)ccc1N1CCC(O)CC1", "Percent Effect": 11.62}
{"molecule": "O=C(C[C@@H]1COC[C@H]2CN(CC3CC3)C[C@@H]12)NCc1cccnc1.O=C(O)C(F)(F)F.O=C(O)C(F)(F)F", "Percent Effect": 9.594}
{"molecule": "CCOc1cc(C)nc(N2CCN(C(=O)c3cc(C)on3)CC2)n1", "Percent Effect": -16.01}
{"molecule": "c1ccc2sc(N3CCCN(c4ncnc5c4CCNC5)CC3)nc2c1", "Percent Effect": 53.45}
{"molecule": "Cc1occc1C(=O)NCC(=O)NCCOc1cccc(Cl)c1", "Percent Effect": 34.75}
{"molecule": "Cc1cc(C(F)(F)F)nc(CCNC(C)Cn2ccnc2)n1", "note": "(configuration not stated)", "Percent Effect": 103.9}
{"molecule": "CC(=O)Nc1nc(C(=O)NCc2ccc(N3CCCC3)nc2)cs1", "Percent Effect": -13.06}
{"molecule": "Cc1ccc(CN2C[C@@H](OCc3ccccn3)[C@H]3COC[C@H]32)o1.O=C(O)C(F)(F)F.O=C(O)C(F)(F)F", "Percent Effect": 4.099}
{"molecule": "CCOc1ccccc1C(N)CC(C)C", "note": "(configuration not stated)", "Percent Effect": 6.467}
{"molecule": "Cc1cc(Nc2cnccn2)cc(C2CCCN2)n1", "note": "(configuration not stated)", "Percent Effect": -16.58}
{"molecule": "CCOCCCn1c(NC(=O)c2cnn(C)c2)nc2ccccc21", "Percent Effect": 44.67}
{"molecule": "Cc1cccc(CN2CCCC3(CCC(=O)N3CCN(C)C)CC2)n1.O=C(O)C(F)(F)F.O=C(O)C(F)(F)F", "note": "(configuration not stated)", "Percent Effect": -9.93}
{"molecule": "Cc1oncc1C(=O)N[C@@H]1CN(C2CCC2)C[C@@H]2CCCO[C@@H]21.O=C(O)C(F)(F)F", "Percent Effect": 25.58}
{"molecule": "CNc1ncc2c(n1)CN(CCc1ccc(F)cc1)C2=O", "Percent Effect": -20.93}
{"molecule": "CC(NC(=O)CCn1c(=O)oc2ccccc21)c1ccccn1", "note": "(configuration not stated)", "Percent Effect": -6.717}
{"molecule": "Cc1cnn(C2CN(Cc3nc4cc(Cl)ccc4n3C)C2)c1", "Percent Effect": 84.58}
{"molecule": "CCN(CC)c1nc(Nc2cccc(C(C)O)c2)nc2ccccc12", "note": "(configuration not stated)", "Percent Effect": 99.47}
{"molecule": "Cc1noc(C)c1CN1CCO[C@H]2CN(C(=O)N3CCCC3)C[C@H]21.O=C(O)C(F)(F)F", "Percent Effect": -20.16}
{"molecule": "Cc1nc(NCc2noc(C3CCCO3)n2)c2ccsc2n1", "note": "(configuration not stated)", "Percent Effect": 12.93}
